# According to the supplement of paper PMC8728848:
# The entries come from a sample that favours the strongest signals as a whole.
# B1: Eosinophil-derived neurotoxin (EDN) (Homo sapiens), P10153 (protein)
# chain: MVPKLFTSQICLLLLLGLLAVEGSLHVKPPQFTWAQWFETQHINMTSQQCTNAMQVINNYQRRCKNQNTFLLTTFANVVNVCGNPNMTCPSNKTRKNCHHSGSQVPLIHCNLTTPSPQNISNCRYAQTPANMFYIVACDNRDQRRDPPQYPVVPVHLDRII
# What was measured:
# Experiment in all cases: glycan array binding signal (z-score within array); higher = stronger binding
# Conditions in all cases: glycan notation: IUPAC condensed, linker removed
# [1] = target: Fuc(a1-2)Gal(b1-3)GlcNAc(b1-2)Man(a1-3)[Fuc(a1-2)Gal(b1-3)GlcNAc(b1-2)Man(a1-6)]Man(b1-4)GlcNAc(b1-4)GlcNAc
# Method in brief: (§1)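 The binding signal is a Z-score computed within each array and averaged over linkers. Arrays of the same protein sequence at different concentrations or buffers were also averaged together. Data originate from 3228 arrays in the Consortium for Functional Glycomics database, kept only where the protein sequence was available.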
# [2] = target: Fuc(a1-2)Gal(b1-4)[Fuc(a1-3)]GlcNAc
# Method in brief: as §1
# [3] = target: Fuc(a1-2)[Gal(a1-3)]Gal(b1-3)GalNAc
# Method in brief: as §1
# [4] = target: Fuc(a1-2)[Gal(a1-3)]Gal(b1-3)GlcNAc(b1-2)Man(a1-3)[Fuc(a1-2)[Gal(a1-3)]Gal(b1-3)GlcNAc(b1-2)Man(a1-6)]Man(b1-4)GlcNAc(b1-4)GlcNAc
# Method in brief: as §1
# [5] = target: Fuc(a1-2)[Gal(a1-3)]Gal(b1-4)GlcNAc(b1-3)GalNAc
# Method in brief: as §1
# [6] = target: Fuc(a1-2)[GalNAc(a1-3)]Gal(b1-3)GlcNAc(b1-2)Man(a1-3)[Fuc(a1-2)[GalNAc(a1-3)]Gal(b1-3)GlcNAc(b1-2)Man(a1-6)]Man(b1-4)GlcNAc(b1-4)GlcNAc
# Method in brief: as §1
# [7] = target: Fuc(a1-2)[GalNAc(a1-3)]Gal(b1-4)GlcNAc(b1-3)GalNAc
# Method in brief: as §1
# [8] = target: Fuc(a1-3)[Gal(b1-4)]GlcNAc6S
# Method in brief: as §1
# [9] = target: Fuc(b1-3)GlcNAc
# Method in brief: as §1
# [10] = target: Gal(a1-3)Gal
# Method in brief: as §1
# [11] = target: Gal(a1-3)Gal(b1-4)[Fuc(a1-3)]GlcNAc(b1-2)Man(a1-3)[Gal(a1-3)Gal(b1-4)[Fuc(a1-3)]GlcNAc(b1-2)Man(a1-6)]Man(b1-4)GlcNAc(b1-4)GlcNAc
# Method in brief: as §1
# [12] = target: Gal(a1-3)GalNAc
# Method in brief: as §1
# [13] = target: Gal(b1-3)Gal(b1-4)GlcNAc(b1-2)Man(a1-3)[Gal(b1-3)Gal(b1-4)GlcNAc(b1-2)Man(a1-6)]Man(b1-4)GlcNAc(b1-4)GlcNAc
# Method in brief: as §1
# [14] = target: Gal(b1-3)GalNAc(a1-3)[Fuc(a1-2)]Gal(b1-4)GlcNAc
# Method in brief: as §1
# [15] = target: Gal(b1-3)GlcNAc
# Method in brief: as §1
# [16] = target: Gal(b1-3)GlcNAc(b1-2)Man(a1-3)[Gal(b1-3)GlcNAc(b1-2)Man(a1-6)]Man(b1-4)GlcNAc(b1-4)GlcNAc
# Method in brief: as §1
# [17] = target: Gal(b1-3)GlcNAc(b1-3)Gal(b1-4)GlcNAc
# Method in brief: as §1
# [18] = target: Gal(b1-4)GlcNAc(b1-2)Man(a1-3)[Gal(b1-4)GlcNAc(b1-2)Man(a1-6)]Man(b1-4)GlcNAc(b1-4)[Fuc(a1-6)]GlcNAc
# Method in brief: as §1
# [19] = target: Gal(b1-4)GlcNAc(b1-2)[Gal(b1-4)GlcNAc(b1-4)]Man(a1-3)[Gal(b1-4)GlcNAc(b1-2)Man(a1-6)]Man(b1-4)GlcNAc(b1-4)GlcNAc
# Method in brief: as §1
# [20] = target: Gal(b1-4)GlcNAc(b1-3)Gal(b1-3)GlcNAc
# Method in brief: as §1
# [21] = target: Gal(b1-4)GlcNAc(b1-3)Gal(b1-4)[Fuc(a1-3)GlcNAc(b1-6)]Gal(b1-4)Glc
# Method in brief: as §1
# [22] = target: Gal(b1-4)GlcNAc(b1-3)[Gal(b1-4)GlcNAc(b1-6)]Gal(b1-4)GlcNAc
# Method in brief: as §1
# [23] = target: Gal(b1-4)GlcNAc(b1-3)[GlcNAc(b1-6)]Gal(b1-4)GlcNAc
# Method in brief: as §1
# [24] = target: Gal3S(b1-3)[Fuc(a1-4)]GlcNAc
# Method in brief: as §1
# [25] = target: Gal3S(b1-4)Glc
# Method in brief: as §1
# [26] = target: Gal3S(b1-4)GlcNAc6S
# Method in brief: as §1
# [27] = target: Gal6S(b1-4)GlcNAc6S
# Method in brief: as §1
# [28] = target: GalNAc(b1-4)Gal(b1-4)Glc
# Method in brief: as §1
# [29] = target: Glc(a1-4)Glc
# Method in brief: as §1
# [30] = target: Glc(a1-6)Glc(a1-6)Glc
# Method in brief: as §1
# [31] = target: GlcNAc(a1-4)Gal(b1-4)GlcNAc(b1-3)Gal(b1-4)GlcNAc
# Method in brief: as §1
# [32] = target: GlcNAc(a1-4)Gal(b1-4)GlcNAc(b1-3)Gal(b1-4)[Fuc(a1-3)]GlcNAc(b1-3)Gal(b1-4)[Fuc(a1-3)]GlcNAc
# Method in brief: as §1
# [33] = target: GlcNAc(b1-2)[GlcNAc(b1-6)]Man(a1-6)[GlcNAc(b1-2)Man(a1-3)]Man(b1-4)GlcNAc(b1-4)GlcNAc
# Method in brief: as §1
# [34] = target: GlcNAc(b1-2)[GlcNAc(b1-6)]Man(a1-6)[GlcNAc(b1-2)Man(a1-3)][GlcNAc(b1-4)]Man(b1-4)GlcNAc(b1-4)GlcNAc
# Method in brief: as §1
# [35] = target: GlcNAc(b1-3)[GlcNAc(b1-4)][GlcNAc(b1-6)]GlcNAc
# Method in brief: as §1
# [36] = target: GlcNAc(b1-4)GlcNAc
# Method in brief: as §1
# [37] = target: Man(a1-3)[Man(a1-6)]Man(b1-4)GlcNAc(b1-4)GlcNAc
# Method in brief: as §1
# [38] = target: Neu5Ac(a2-3)Gal(b1-3)GlcNAc
# Method in brief: as §1
# [39] = target: Neu5Ac(a2-3)Gal(b1-3)[Neu5Ac(a2-6)]GalNAc
# Method in brief: as §1
# [40] = target: Neu5Ac(a2-3)Gal(b1-4)GlcNAc(b1-6)[Gal(b1-3)]GalNAc
# Method in brief: as §1
# [41] = target: Neu5Ac(a2-3)Gal(b1-4)[Fuc(a1-3)]GlcNAc(b1-3)GalNAc
# Method in brief: as §1
# [42] = target: Neu5Ac(a2-3)GalNAc
# Method in brief: as §1
# [43] = target: Neu5Ac(a2-6)Gal(b1-4)GlcNAc(b1-2)Man(a1-3)[Gal(b1-4)GlcNAc(b1-2)Man(a1-6)]Man(b1-4)GlcNAc(b1-4)GlcNAc
# Method in brief: as §1
# [44] = target: Neu5Ac(a2-6)Gal(b1-4)GlcNAc(b1-2)Man(a1-6)Man(b1-4)GlcNAc(b1-4)GlcNAc
# Method in brief: as §1
# [45] = target: Neu5Ac(a2-8)Neu5Ac(a2-3)[GalNAc(b1-4)]Gal(b1-4)Glc
# Method in brief: as §1
# [46] = target: Neu5Ac(a2-8)Neu5Ac(a2-8)Neu5Ac(a2-3)[GalNAc(b1-4)]Gal(b1-4)Glc
# Method in brief: as §1
# [47] = target: Neu5Ac(b2-6)Gal(b1-4)GlcNAc
# Method in brief: as §1
# [48] = target: Neu5Ac9Ac(a2-3)Gal(b1-3)GlcNAc
# Method in brief: as §1
# [49] = target: Neu5Gc(b2-6)Gal(b1-4)GlcNAc
# Method in brief: as §1
binder,measurement,setting,value
B1,glycan array binding signal (z-score),[1],0.954
same,glycan array binding signal (z-score),[2],-0.438
same,glycan array binding signal (z-score),[3],-0.092
same,glycan array binding signal (z-score),[4],0.666
same,glycan array binding signal (z-score),[5],-0.523
same,glycan array binding signal (z-score),[6],0.308
same,glycan array binding signal (z-score),[7],0.483
same,glycan array binding signal (z-score),[8],0.272
same,glycan array binding signal (z-score),[9],-0.332
same,glycan array binding signal (z-score),[10],-0.363
same,glycan array binding signal (z-score),[11],0.387
same,glycan array binding signal (z-score),[12],-0.593
same,glycan array binding signal (z-score),[13],0.187
same,glycan array binding signal (z-score),[14],0.269
same,glycan array binding signal (z-score),[15],-0.339
same,glycan array binding signal (z-score),[16],-0.33
same,glycan array binding signal (z-score),[17],0.648
same,glycan array binding signal (z-score),[18],1.36
same,glycan array binding signal (z-score),[19],-0.461
same,glycan array binding signal (z-score),[20],-0.443
same,glycan array binding signal (z-score),[21],0.142
same,glycan array binding signal (z-score),[22],1.13
same,glycan array binding signal (z-score),[23],1.36
same,glycan array binding signal (z-score),[24],0.104
same,glycan array binding signal (z-score),[25],-0.269
same,glycan array binding signal (z-score),[26],-0.506
same,glycan array binding signal (z-score),[27],-0.122
same,glycan array binding signal (z-score),[28],-0.211
same,glycan array binding signal (z-score),[29],-0.482
same,glycan array binding signal (z-score),[30],0.261
same,glycan array binding signal (z-score),[31],12.5
same,glycan array binding signal (z-score),[32],1.45
same,glycan array binding signal (z-score),[33],-0.199
same,glycan array binding signal (z-score),[34],0.017
same,glycan array binding signal (z-score),[35],0.413
same,glycan array binding signal (z-score),[36],-0.215
same,glycan array binding signal (z-score),[37],-0.552
same,glycan array binding signal (z-score),[38],-0.205
same,glycan array binding signal (z-score),[39],0.143
same,glycan array binding signal (z-score),[40],1.16
same,glycan array binding signal (z-score),[41],0.955
same,glycan array binding signal (z-score),[42],0.007
same,glycan array binding signal (z-score),[43],1.86
same,glycan array binding signal (z-score),[44],0.578
same,glycan array binding signal (z-score),[45],1.66
same,glycan array binding signal (z-score),[46],-0.121
same,glycan array binding signal (z-score),[47],0.387
same,glycan array binding signal (z-score),[48],-0.207
same,glycan array binding signal (z-score),[49],0.153
